Source: PubChem
This is a sample that favours compounds with a hit; in the whole collection about 2.2% have one here.
TMEM16A inh = TMEM16A chloride channel inhibitors, primary screen, cell-based, HTS. Anoctamin-1 (Mus musculus), Q8BHY3. HEK293 TMEM16A/YFP iodide influx fluorescence, ionomycin. normalized B-score (activity score, 25-100; higher = stronger inhibition) at 10 µM. 310,000 compounds, 1.2% hits. AID 588511, 2011;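 active means ratio plate-corrected score three or more library SD toward inhibition, starting fluorescence score within five deviations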;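 further: score derived from kinetic fluorescence span divided by baseline fluorescence per well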
ANO1 activ = TMEM16A chloride channel activators or potentiators, primary screen, cell-based, HTS; 340,000 compounds, 0.3% hits; B-score at 10 µM; HEK293 TMEM16A/YFP-H148Q/I152L, iodide quench fluorescence; stronger effect = lower value; Anoctamin-1 (Mus musculus), Q8BHY3;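 active means fluorescence-ratio B-score plate-corrected deviation score at least 3 library SD below zero, with starting fluorescence score within 5 deviations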;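 further: channel opened by trigger with iodide after compound preincubation; score built on the fluorescence ratio of max minus min over baseline; more negative score means more quench and so TMEM16A activation or potentiation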
CHO-K1 Ca antag = M1 antagonist counterscreen hit in parental CHO-K1 cells | ATP-induced calcium, Fluo-8 fluorescence | inhibition, % at 3 µM | 360,000 compounds, 0.6% hits;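 active means inhibition above a per-plate cutoff, the plate's mean sample inhibition plus 3 SD, cut at about 24% in these data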
NTR1 ag = agonists of human NTR1, primary screen, imaging, U2OS cells, beta-arrestin-GFP, high content. NTR1-U2OS beta-arrestin-GFP spot imaging, agonist mode. activation, % at 20 µM. 330,000 compounds, 0.17% hits;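 active means activation at or above 40% of the spot to cytoplasm intensity ratio, with at least 20 cells analyzed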
Target sequence (P30989 whole entry, looked up): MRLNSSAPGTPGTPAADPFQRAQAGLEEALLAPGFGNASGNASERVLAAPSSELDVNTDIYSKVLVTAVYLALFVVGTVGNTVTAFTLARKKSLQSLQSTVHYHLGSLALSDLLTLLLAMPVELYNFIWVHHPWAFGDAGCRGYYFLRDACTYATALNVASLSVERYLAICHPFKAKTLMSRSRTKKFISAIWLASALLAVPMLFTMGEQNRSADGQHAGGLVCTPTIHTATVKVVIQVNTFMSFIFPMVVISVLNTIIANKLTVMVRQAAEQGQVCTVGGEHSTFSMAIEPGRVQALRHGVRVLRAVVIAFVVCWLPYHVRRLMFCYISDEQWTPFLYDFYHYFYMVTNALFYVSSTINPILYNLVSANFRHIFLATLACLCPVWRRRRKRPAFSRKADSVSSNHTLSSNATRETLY
M1 PAM parental = nonselective calcium activators in parental CHO-K1 cells, primary screen, counter-screen for M1 PAM project, cell-based, Fluo-8 calcium fluorescence, full deck, 1536-well; 360,000 compounds, 0.02% hits; ATP EC20; 0% at ATP EC20, 100% at ATP max; AID 602247, 2012; activation, % at 3 µM;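 active means activation above the run cutoff, the mean activation of all test compounds plus 3 SD, cut at about 40% in these data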;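 further: peak over basal fluorescence ratio in a 140 s read after ATP addition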
CHO-K1 Ca ag = counter-screen for M1 agonists: effect in parental CHO-K1 cells; 360,000 compounds, 0.48% hits; Fluo-8 calcium fluorescence; scaled to maximal ATP response, vehicle zero; activation, % at 3 µM; in the data active means activation above about 15%;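 further: untransfected CHO-K1 host cells lacking M1 receptor as counterscreen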
Large screens that a line does not name were inactive.

CN(C(=S)NC(=O)C1CCCC1)c1ccccc1	none (no result: TMEM16A inh, ANO1 activ, NTR1 ag)
O=c1cc(O)c2c(=O)n(-c3ccccc3)c3c(c2o1)CCCCCC3	CHO-K1 Ca antag 23.7
Cc1ccc(NC(=S)NC(=O)c2ccc(Br)o2)c(C)c1	CHO-K1 Ca ag 19.3
CCCCOC(=O)Nc1ccc(C(=O)OCCC)cc1	CHO-K1 Ca antag 24
CC1(C(=O)Nc2cccc3cccnc23)CCN1Cc1csc2ccccc12 (stereo unspecified)	M1 PAM parental 50.6 (no result: TMEM16A inh, ANO1 activ, NTR1 ag)
O=C(NCc1ccccn1)C1CCCN(S(=O)(=O)c2cc(Cl)ccc2Cl)C1 (stereo unspecified)	none (no result: TMEM16A inh, NTR1 ag)
O=C(NC1CC1)c1cccc(S(=O)(=O)Nc2ccccc2F)c1	ANO1 activ -4.91
CCCCNC(=O)c1ccc(NC(=O)CC2SC(N3CCCC3)=NC2=O)cc1 (stereo unspecified)	ANO1 activ -26 (no result: TMEM16A inh)
O=C(CC1NC(=O)NC1=O)Nc1ccc(Cl)cc1 (stereo unspecified)	none
O=C(Nc1ccccc1N1CCOCC1)c1ccccc1NS(=O)(=O)c1ccc(F)cc1	none
CC1CCN(C(=O)CSc2ccc(-c3ccc(F)cc3)nn2)CC1	none
COc1cc2c(cc1OC)CN(c1nc(CN3CCCCC3)nc3sc4c(c13)CCCC4)CC2	CHO-K1 Ca ag 20
Cc1ccc2cc(CN(Cc3cccs3)Cc3nnnn3CC3CCCO3)c(=O)[nH]c2c1C (stereo unspecified)	CHO-K1 Ca antag 24 (no result: TMEM16A inh, NTR1 ag)
COc1ccc(-c2cc(C(=O)NCc3ccc(C(F)(F)F)cc3)[nH]n2)c(C)c1	none (no result: TMEM16A inh, ANO1 activ, NTR1 ag)
Cc1ccccc1NC(=O)OCc1cccnc1Sc1ccc(Cl)cc1	none
O=C(CN(C1CCCCC1)S(=O)(=O)c1ccc(F)cc1)NCC1CCCO1 (stereo unspecified)	none (no result: TMEM16A inh, NTR1 ag)
Clc1ccc(CONc2ncnc3nonc23)c(Cl)c1	TMEM16A inh 100
COc1cc([N+](=O)[O-])ccc1N=Nc1c(N)[nH]n(-c2ccccc2)c1=O	CHO-K1 Ca ag 17.0
CC(=O)Nc1ccc(SCC(=O)c2cc(C)n(-c3ccccc3F)c2C)cc1	none
COc1ccc2c(c1)c(C(C)=O)c(C)n2C	CHO-K1 Ca ag 19.0
O=C(Nc1cccc2c1[nH]c(=O)c1ccccc12)C(F)(F)F	none (no result: TMEM16A inh, ANO1 activ, NTR1 ag)
COCCCn1cc(CN2CC(N3CCSCC3)CS2(=O)=O)nn1 (stereo unspecified)	none (no result: TMEM16A inh, ANO1 activ, NTR1 ag)
FC(F)(F)c1cccc(/C=N/NC(=S)NC2CCCCC2)c1	CHO-K1 Ca ag 18.6
CC1(C(=O)NS(=O)(=O)c2cccc(C#N)c2)CCN1C(=O)Cc1cc(F)ccc1F (stereo unspecified)	none (no result: TMEM16A inh, ANO1 activ, NTR1 ag)
Cc1cc(Cl)c(S(N)(=O)=O)cc1OCC(=O)NC1CCCCC1	none
O=C(c1cc(-c2ccc(Cl)cc2Cl)on1)N1CCN(C(=O)c2ccco2)CC1	CHO-K1 Ca antag 24.5
Cc1cccc(S(=O)(=O)NC(=O)C2(C)CCN2C(=O)Cc2cccs2)c1 (stereo unspecified)	none (no result: TMEM16A inh, ANO1 activ, NTR1 ag)
O=[N+]([O-])c1ccc(S(=O)(=O)NN=Cc2ccc(Cl)c(Cl)c2)cc1	none (no result: TMEM16A inh, NTR1 ag)
NC(=S)N/N=C/c1ccc(C23CC4CC(CC(C4)C2)C3)cc1	NTR1 ag 44.0 (no result: ANO1 activ, CHO-K1 Ca antag, M1 PAM parental, CHO-K1 Ca ag)
CCCCC[C@@H](C)N1C[C@H](COCc2ccccc2)Oc2cc(N3CC[C@H](N(C)C)C3)ccc2S1(=O)=O	none (no result: TMEM16A inh, ANO1 activ, NTR1 ag)
C/C(=N/NC(=O)c1cccs1)c1ccc(N2CCOCC2)cc1	CHO-K1 Ca antag 25
COc1ccc(CN(Cc2ccccn2)S(=O)(=O)c2ccc(-n3cnnn3)cc2)cc1	CHO-K1 Ca antag 40.0
O=C(/C=C/c1ccccc1)CC(O)(c1ccccc1)C(F)(F)C(F)F (stereo unspecified)	CHO-K1 Ca ag 17.2
CN(Cc1cn[nH]c1-c1ccc(-c2ccccc2)cc1)CC1CCOCC1	CHO-K1 Ca ag 16.7
Cc1ccc(S(=O)(=O)N2[C@@H](c3cccc(Cl)c3)C(C(=O)O)=CC[C@H]2c2ccc(Cl)cc2)cc1	TMEM16A inh 100
Cc1[nH]n(-c2ccccc2)c(=O)c1C(=O)c1ccccc1	none
CCOC(=O)Nc1cccc(OCC(=O)Nc2ccccc2OCC)c1	CHO-K1 Ca antag 24.1
Cc1ccc(S(=O)(=O)N(CC(=O)NCCC2=CCCCC2)Cc2ccccc2F)cc1	TMEM16A inh 25
CCOC1CCCc2oc(-c3ccsc3)c(-c3cnc(OC)nc3)c21 (stereo unspecified)	none (no result: TMEM16A inh, ANO1 activ, NTR1 ag)
CCN1CCN(C(=O)c2cc(-c3ccc(Cl)s3)nc3ccccc23)CC1	CHO-K1 Ca ag 19.1 (no result: TMEM16A inh)
COC1=CC(=O)C(O)=C(CCCCCCC/C=C/CCCCCCCC2=C(O)C(=O)C=C(OC)C2=O)C1=O	TMEM16A inh 100
COc1ccc(C2CC(=O)Oc3cc(O)cc(O)c32)cc1 (stereo unspecified)	none
CC(=O)N(/N=C/c1cccc(C)c1)c1nc(-c2ccc(Br)cc2)cs1	none
CC12CCC(O)CC1=CCC1C2CCC2(C)C(c3ccn[nH]3)CCC12 (stereo unspecified)	none (no result: TMEM16A inh, NTR1 ag)
CCCOC(=O)c1ccc(NC(=O)/C=C/c2cccs2)cc1	TMEM16A inh 25
Cc1cc(C)n2c(Nc3ccc4c(c3)OCCO4)c(-c3cc4ccccc4o3)nc2n1	none (no result: TMEM16A inh, ANO1 activ, NTR1 ag)
CCC(CC)NC(=O)CN1CCN(S(=O)(=O)c2ccc(Br)s2)CC1	none (no result: TMEM16A inh)
O=C(NCc1ccccn1)C1CCCN(S(=O)(=O)c2ccc(Br)cc2)C1 (stereo unspecified)	CHO-K1 Ca antag 24
O=C(COc1ccc2ccccc2c1)Nc1ccc(Cc2ccncc2)cc1	CHO-K1 Ca antag 25
Cn1c(Oc2ccc(F)cc2)c(C=O)c2ccccc21	none
Cc1cccc(NC(=O)CSc2nnc(-c3cnccn3)n2Cc2ccco2)c1	CHO-K1 Ca antag 29
O=C(CSc1nnc(Cn2nnc3ccccc32)o1)N(Cc1ccc(Cl)cc1)c1ccccc1	TMEM16A inh 100
COc1ccc(CCNC(=O)c2sc3ccccc3c2Cl)cc1OC	none
O=C(Nc1cccc2c1[nH]c1ccccc12)C(F)(F)F	TMEM16A inh 25
COc1cc(C(=O)NCC(c2cccs2)N2CCOCC2)ccc1OCc1ccccc1 (stereo unspecified)	CHO-K1 Ca antag 26.6 (no result: TMEM16A inh, ANO1 activ, NTR1 ag)
COCc1cc(=O)n2[nH]cc(-c3ccccc3)c2n1	none
O=C1NC(=S)NC1=Cc1ccc(Cl)cc1Cl	CHO-K1 Ca antag 25.6 (no result: TMEM16A inh, NTR1 ag)
CCCC(=O)N1CCN(c2ccc(NC(=O)c3cc4ccccc4o3)cc2Cl)CC1	TMEM16A inh 100, NTR1 ag 45
Cc1ccc(-c2ccc3c(c2)O[C@H](CN(C)C(=O)Nc2ccc(C(F)(F)F)cc2)[C@H](C)CN([C@H](C)CO)S3(=O)=O)cc1	none (no result: TMEM16A inh, ANO1 activ, NTR1 ag)
Cc1cc(F)ccc1-c1cc(C(=O)NC(C)C)[nH]n1	none (no result: TMEM16A inh, ANO1 activ, NTR1 ag)
